# Source: PubChem (National Center for Advancing Translational Sciences (NCATS))
# ATXN2 expr inh: inhibitors of ATXN2 expression. HEK-293 ATXN2-luciferase reporter, luminescence, 24 h. Potency, µM (top dose mostly 57 µM), without a hit: at the highest dose activity change, negative = inhibition, most hits filed as inhibitors. 0.72% of 360,000 active; also: potency is read from the fitted curve at half-maximal effect; % is scaled to controls: 0 for no effect and ±100 for the full control effect; nearly all actives have a fitted effect of over 55% in size
#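 ATXN2-luciferase reporter cells (luciferase flanked by upstream and downstream ATXN2 gene portions) were treated 24 h at 37 °C with compounds at up to 57 uM. SteadyGlo luminescence gave expression; GF-AFC fluorescence gave viability.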
# S2 tox: viability counter-screen for ATXN expression inhibitors | S2 cells (HEK-293 line with an ATXN2-luciferase reporter) viability, CellTiter-Fluor protease fluorescence, 24 h | Potency, µM (series often up to 56.7 µM), most hits filed as cytotoxic | 0.49% of 400,000 active; also: potency is read from the fitted curve at half-maximal effect; nearly all actives have a fitted effect of over 40% in size
# Six1-Eya2 blk: Six1/Eya2 interaction inhibition; Q15475+O00167; AlphaScreen GST-Six1/His-Eya2 binding, biochemical; stronger effect = lower value; activity change, % (concentration not given with the values); 0.56% of 360,000 active; AID 651725; in the data active = activity change below about -65%; inconclusive = mostly about -30% to -63%; also: % is scaled to controls: 0 for no effect and ±100 for the full control effect
# Target sequence (O00167 whole entry, looked up): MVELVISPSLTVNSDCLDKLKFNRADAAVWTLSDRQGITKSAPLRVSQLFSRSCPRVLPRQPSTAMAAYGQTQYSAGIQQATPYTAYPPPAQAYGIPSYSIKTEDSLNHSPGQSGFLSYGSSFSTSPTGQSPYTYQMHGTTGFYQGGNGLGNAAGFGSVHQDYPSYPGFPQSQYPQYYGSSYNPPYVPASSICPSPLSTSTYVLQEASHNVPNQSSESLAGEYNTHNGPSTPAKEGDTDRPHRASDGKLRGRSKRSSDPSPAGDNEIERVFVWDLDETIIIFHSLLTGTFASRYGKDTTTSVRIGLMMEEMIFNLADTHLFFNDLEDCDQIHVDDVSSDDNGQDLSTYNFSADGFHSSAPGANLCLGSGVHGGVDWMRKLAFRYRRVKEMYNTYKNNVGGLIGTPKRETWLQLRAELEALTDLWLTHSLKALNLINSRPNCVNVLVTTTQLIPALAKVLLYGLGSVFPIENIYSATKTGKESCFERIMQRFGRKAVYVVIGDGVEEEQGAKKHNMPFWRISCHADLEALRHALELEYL
# Target sequence (Q15475 whole entry, looked up): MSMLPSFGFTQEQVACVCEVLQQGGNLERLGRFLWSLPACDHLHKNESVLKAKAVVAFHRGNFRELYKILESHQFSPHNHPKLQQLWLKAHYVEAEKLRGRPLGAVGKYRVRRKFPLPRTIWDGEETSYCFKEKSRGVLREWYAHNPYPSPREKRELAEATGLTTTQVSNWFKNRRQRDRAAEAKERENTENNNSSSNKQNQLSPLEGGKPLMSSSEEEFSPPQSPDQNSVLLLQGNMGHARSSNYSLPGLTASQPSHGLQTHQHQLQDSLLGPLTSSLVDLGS
#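 GST-Six1 + His-Eya2 (5X stock: 250/500 nM); Tris pH 8.0, 300 mM NaCl, 0.05% BSA, 0.02% Tween 20; GSH donor/Ni acceptor beads; 1 h 37 °C dark; AlphaScreen readout.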
# TGFb inhibitor: blocks TGF-b signaling; 1.2% of 410,000 active; Potency, µM (doses to about 46.1 µM), for inactives: top-dose activity, negative = inhibition, usual class: inhibitors; HepG2 CAGA-GFP TGF-b/SMAD3 reporter, GFP fluorescence, 18 h; TGF-beta stimulated, 500 pg/mL final; also: potency is read from the fitted curve at half-maximal effect; % is scaled to controls: 0 for no effect and ±100 for the full control effect; nearly all actives have a fitted effect of over 65% in size
#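 Using HEPG2 CAGA-GFP reporter cells at 1000 cells/well, we pinned test compounds, stimulated with recombinant TGF-beta (500 pg/mL final) and measured total well GFP after 18 h.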
# CtBP-E1A blk: inhibitors of CtBP/E1A interaction; AID 651724; AlphaScreen GST-E1A/His-CtBP binding, 1536-well; stronger effect = lower value; activity change, % (no concentration beside the values); 0.49% of 340,000 active; in the data active = activity change below about -65%; inconclusive = mostly about -30% to -63%; also: % is scaled to controls: 0 for no effect and ±100 for the full control effect
#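 Steps: dispense buffer (Tris pH 8.0, NaCl 300 mM, TCEP 1 mM, BSA, Tween 20); add 5X protein mix (GST-E1A, His-CtBP, 125 nM each); pin 23 nL compound; 2 h at 37 °C, dark; add 5X beads (50 ug/mL); 1 h; read.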
# HepG2 tox: kills HepG2 cells in TGF-b inhibitor counter-screen | HepG2 CAGA-GFP viability, ATP luminescence, 18 h | Potency, µM (doses to about 46.1 µM), for inactives: at the top dose activity change, negative = cytotoxicity, hits mostly cytotoxic | 0.76% of 410,000 active; also: potency is read from the fitted curve at half-maximal effect
#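 CellTiter-Glo luminescence gave cytotoxicity after 18 hours at 37 degrees C. The cells were HepG2 CAGA-GFP in 1% FBS DMEM, stimulated with 500 pg/mL TGF-beta after compound addition. %Activity was normalised to no-cell wells (complete cell-killing) and DMSO (no toxicity), and curves were fitted and classified.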
# Numbers without * were called inactive; i = inactive; ? = inconclusive; nt = no result given. The list is not random: actives were taken first. Their share in the collection is about 2.8%. Unless noted, calls follow the shape of the dose curve; as a rule, active = well fitted curve in the direction sought with a large enough effect; inconclusive = small, poorly fitted or top-dose-only effect, or another doubt; inactive = no such curve, though single readings can be large; an effect the other way counts as inactive or inconclusive.
SMILES,ATXN2 expr inh,S2 tox,Six1-Eya2 blk,TGFb inhibitor,CtBP-E1A blk,HepG2 tox
COc1ccc(C(=O)CSc2ccc(-c3ccccc3)nn2)cc1,-6%,i,6,-8%,-11,-14%
Cc1ccc(C)c(C(=O)N2CCC(c3nc4c(nnn4Cc4ccccc4)c(=O)[nH]3)CC2)c1,16%,i,nt,11µM*,nt,-9%
CCOC(=O)N1CCC(N2C(=O)c3ccccc3C2Nc2cc(OC)c(OC)c(OC)c2)CC1 (configuration not stated),3%,i,3,4%,2,-23%
COC(=O)C1=CO[C@@H](O)[C@@H]2C(CO)=CC[C@@H]12,-10%,nt,nt,nt,nt,nt
CN1CCN(c2cc(-c3cc(O)c4ncccc4c3)ccn2)CC1,10µM*,?,nt,?,nt,-48%
C#CCOCCOCCOCCNc1nc(N2CCN(C(=O)CCCCCCCCCCNC(=O)[C@H]([C@@H](C)CC)n3cc(CCCCCN)nn3)CC2)nc(N2CCN(C(=O)CCCCCCCCCCNC(=O)[C@H](CCCCN)n3cc(CCCC(=O)O)nn3)CC2)n1,?,?,4,7.1µM*,-8,-68%
CCCn1c(=N)n(CC(=O)c2cccs2)c2ccccc21,-12%,i,5,4%,6,-24%
COCC(=O)Nc1cc(C(=O)N2CCN(C3CCCC3)C(=O)C2)c2c(c1)nc(-c1ccncc1)n2C,nt,i,nt,nt,nt,nt
C[C@H](NC(=O)C(C#N)=Cc1cccc(Br)n1)c1ccccc1,22µM*,nt,nt,nt,nt,nt
CN1c2ccc([N+](=O)[O-])cc2N(C)C1(C)c1ccccc1 (configuration not stated),-12%,?,-76*,-13%,-80*,-10%
O=C(Nc1ccc(OC(F)F)c(Cl)c1)Nc1ccc2c(c1)OCO2,-12%,?,2,?,23,11µM*
COC(=O)[C@@H]1C[C@@H](NC(=O)c2cccc3c(C)c(C)[nH]c23)CN1Cc1cccc2ccccc12,nt,i,nt,nt,nt,nt
Cc1cc(C)n(-c2nnc(Nc3ccc(C)c(Cl)c3)c3ccccc23)n1,-5%,i,nt,10µM*,nt,-21%
CN(C)c1nc2cc(Cl)ccc2cc1CN(Cc1ccc2c(c1)OCO2)C(=O)c1ccoc1,nt,i,nt,nt,nt,nt
Oc1c(Cl)cc(Cl)cc1/C=N/NC(=S)NC1CC2C=CC1C2 (configuration not stated),?,nt,?,?,-82*,-64%
O=S(c1cc(Cl)cc(Cl)c1O)c1cc(Cl)cc(Cl)c1O,?,?,-92*,nt,-24,nt
CC(C)C[C@H](NC(=O)c1nc[nH]c1C(=O)NCC(=O)OCc1ccccc1)C(=O)OCc1ccccc1,-24%,i,-7,?,0,-12%
CCC/C=C/c1ccc(CN2C(CC(C)C)C(=O)N(Cc3cn(CCC4OCCO4)nn3)CCS2(=O)=O)cc1 (configuration not stated),?,nt,-1,?,?,-81%
Cc1cc(/C=N/n2cnnc2)c(C)n1-c1ccc(OCc2ccc(Cl)cc2)cc1,-19%,?,-25,?,-12,-24%
CC(C)(C)CC(C)(C)N=C1Nc2ccc(Cl)cc2NC12C[C@H]1CCC(=O)N3CC[C@@H](C2)[C@@H]13 (some centres not stated),nt,nt,nt,?,nt,10µM*
CCC(CO)Oc1cc(NCc2ccc(C(C)(C)C)cc2)c2ncn(C(C)C)c2c1 (configuration not stated),?,32µM*,-18,?,-17,-88%
CC(C)C1CC(CCNCc2ccc(N(C)C)cc2)(c2ccccc2)CCO1 (configuration not stated),?,?,-65*,?,?,-49%
Cc1ccccc1N1CCN(Cc2c[nH]c3ccccc23)CC1,?,?,5,?,21,10µM*
O=C(N/N=C/c1ccc(C(F)(F)F)cc1)c1ccc(O)cc1,4%,i,-1,-19%,-4,-20%
O=c1cc(-c2ccc(O)c(-c3c(O)cc(O)c4c(=O)cc(-c5ccc(O)cc5)oc34)c2)oc2cc(O)cc(O)c12,1%,i,-21,?,-68*,-8%
SMILES,ATXN2 expr inh,S2 tox,Six1-Eya2 blk,TGFb inhibitor,CtBP-E1A blk,HepG2 tox
O=C(Nc1nc2ccccc2n1CCN1CCOCC1)c1cccc([N+](=O)[O-])c1,22µM*,nt,nt,nt,nt,nt
CCc1ccc(C2c3[nH]c4ccccc4c3CCN2C(=O)CN2CCN(CC)CC2)cc1 (configuration not stated),?,25µM*,-27,?,?,13µM*
CCCSc1oc(-c2cccs2)nc1S(=O)(=O)c1ccc(C)cc1,-8%,i,nt,-24%,nt,0%
Cc1ccccc1C1(CC(=O)N2CCC[C@H]2C(N)=O)CC(=O)N(C2CCCC2)C1=O (some centres not stated),nt,i,nt,nt,nt,nt
CCOC(=O)[C@@H](C)N(C(=O)OC(C)(C)C)S(=O)(=O)N(Cc1ccccc1)[C@@H](C(=O)OC)C(C)C,nt,nt,nt,?,nt,-48%
Cc1ccc(CCNC(=O)C2CCCN(c3nnc(C)c4c(C)n(-c5ccccc5)nc34)C2)cc1 (configuration not stated),-13%,?,nt,6%,nt,-13%
CN1CCC(COc2cnc(-c3cccc(Cn4nc(-c5cccc(C#N)c5)ccc4=O)c3)nc2)CC1,-24%,nt,nt,nt,nt,nt
Cc1cc(Nc2ccccc2C(=O)O)n(-c2ccc([N+](=O)[O-])cc2)n1,nt,i,-81*,-19%,nt,-29%
O=C(Cc1ccc(-c2ccc(OCCN3CCOCC3)cc2)cn1)NCc1ccccc1,-27%,nt,nt,nt,nt,nt
Cc1c(N=Nc2ccc(O)cc2)c(=O)n(-c2ccccc2)n1C,-7%,?,-24,8%,-7,3%
Nc1cc2c(cc1Br)[nH]c(=O)c1ccccc12,0%,?,-17,10µM*,-25,-98%
